# Reference: PubChem BioAssay (EPA / NIEHS)
# The source made the active and inactive calls. The calls were made as follows: active = hit-call score of the fitted dose curve at least 0.9, where 1 is the maximum; inactive = score below 0.9.
# Read-out: TIMP metallopeptidase inhibitor 2 (TIMP2), TIMP2 (gene 7077)
# Assay: BSK_KF3CT_TIMP2: BioMAP Diversity Plus: KF3CT Assay for TIMP metallopeptidase inhibitor 2 (TIMP2) Biomarker Activity (AID 2283071)
# Details: primary human keratinocytes with fibroblasts; actives raise or lower the signal
# Outline: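 ELISA readout of TIMP-2 in keratinocyte plus foreskin fibroblast co-cultures (human skin primary cells), 24 h post-dose. Gain or loss of signal fitted relative to DMSO.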
SMILES,AC50,outcome
CCCCCCc1ccc(O)cc1O,32.7 µM (active),
COc1ccc2sc(C(=O)Nc3nnn[nH]3)c(OC(C)C)c2c1,19.9 µM (active),
CN(C)c1ccc(N=NS(=O)(=O)O)cc1,,inactive
Nc1nc2ncc(CNc3ccc(C(=O)N[C@@H](CCC(=O)O)C(=O)O)cc3)nc2c(=O)[nH]1,,inactive
CCn1nc(Cc2ccccc2)cc1C1CCN(C[C@H]2C[C@H](N(C)[C@@H](C(=O)O)C(C)C)C[C@@H]2c2cccc(F)c2)CC1,,inactive
Cc1ccc(C)c(O)c1,,inactive
C=CC(=C)CCC=C(C)C,,inactive
O=C1OC(=O)C2C3C=CC(C3)C12 (stereo not given),,inactive
CCOC(=O)COc1ccc2c(c1)CC(NCC(O)c1cccc(Cl)c1)CC2 (stereo not given),,inactive
CCOCCOCCOCCO,,inactive
CCCC(=O)OCC,,inactive
O=C(O)c1cc(N=Nc2ccc(S(=O)(=O)Nc3ccccn3)cc2)ccc1O,,inactive
O=C(NS(=O)(=O)/C=C/c1ccccc1)c1ccc(F)cc1Cl,20 µM (active),
CCCCC(CC)COC(=O)CCCCCCCCC(=O)OCC(CC)CCCC (stereo not given),,inactive
CCCCCCCCCCCCc1ccccc1,,inactive
O=P(OC(CCl)CCl)(OC(CCl)CCl)OC(CCl)CCl,,inactive
CNS(=O)(=O)c1cc(C(=O)N2CCC(CCN3C4CCC3CC(n3c(C)nc5ccccc53)C4)(c3cccc(F)c3)CC2)c(Cl)cc1F (stereo not given),,inactive
Oc1ccc2c(c1)-c1ccccc1C2,,inactive
CC(C)CCCCCCOC(=O)c1ccc(C(=O)OCCCCCCC(C)C)c(C(=O)OCCCCCCC(C)C)c1,,inactive
O=C(O)CCN(C1(C(=O)NO)CCCC1)S(=O)(=O)c1ccc(Oc2ccc(F)cc2)cc1,,inactive
